The source made the active and inactive calls.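 How the source made its calls, unless noted: active means fluorescence slope after compound addition differing from the mean of all screened samples at 99.7% confidence, in either direction; inactive means the rest.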

Assay [1] can be described thus: inhibitors of TNFa-induced NFkB p65 translocation, primary screen, imaging, HUVEC, MLSMR starter and 10KST1 sets (AID 438;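 active means inhibition above 20% together with a positive visual image hit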;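 further: compound added about 3h40 before a 20 min TNFalpha stimulation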;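 on inhibition: signal is the nuclear over cytoplasmic p65 intensity ratio per well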). Particulars: HUVEC TNFa-induced p65 nuclear translocation; cell count: measured here: nuclei count (cytotoxicity indicator), at 2.08 µM; inhibition: at 2 µM, stronger effect = higher value, 0% TNFa-plus-vehicle, 100% no-TNFa wells.
Assay [2] in a line: inhibitors of mutant huntingtin aggregation, primary screen, imaging, exon1htt(103Q)mCFP cells, high-content imaging (AID 483;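 active means visual image review flags a hit and inhibition of aggregation exceeds 20%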;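 further: compound exposure lasted 3 days before fixation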;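 on nuclei count: percent of the per-plate median nuclei count of sample wells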). To be noted: exon1htt(103Q)mCFP cell line, aggregate imaging, at 2 µM; inhibition of aggregation: stronger effect = higher value; nuclei count: measured here: cell count, toxicity.
Assay [3] is described as follows: inhibitors of E-selectin induction by TNFa, primary screen, imaging, HUVEC, immunofluorescence, MLSMR starter and 10KST1 sets (AID 487;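 active means visually confirmed hit in the image check and inhibition above 20%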;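 on inhibition: signal is fraction of cell area covered by stained E-selectin grains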;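 on nuclei count: 100% = median nuclei count of all wells on the same plate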). To be noted: HUVEC TNFalpha-induced E-selectin immunofluorescence imaging, at 2 µM; inhibition: stronger effect = higher value; nuclei count: measured here: cell number, toxicity.
The target of assay [4] is Voltage-gated potassium channel subunit beta-2 (Rattus norvegicus) (UniProt P62483). Description: KvBeta enzyme negative modulators, primary screen, biochemical, NADPH fluorescence (AID 622;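 active means fluorescence slope higher than the sample average by over 3 SD, cut at about -0.22 in these data, passing the limit was not always enough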;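 further: slope of raw intensity against log time taken from 70 to 1610 s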). Particulars: recombinant KvBeta, 4-cyanobenzaldehyde reduction, at 10 µM, stronger effect = higher value.
Sequence of Voltage-gated potassium channel subunit beta-2 (Rattus norvegicus) (P62483 whole entry, looked up): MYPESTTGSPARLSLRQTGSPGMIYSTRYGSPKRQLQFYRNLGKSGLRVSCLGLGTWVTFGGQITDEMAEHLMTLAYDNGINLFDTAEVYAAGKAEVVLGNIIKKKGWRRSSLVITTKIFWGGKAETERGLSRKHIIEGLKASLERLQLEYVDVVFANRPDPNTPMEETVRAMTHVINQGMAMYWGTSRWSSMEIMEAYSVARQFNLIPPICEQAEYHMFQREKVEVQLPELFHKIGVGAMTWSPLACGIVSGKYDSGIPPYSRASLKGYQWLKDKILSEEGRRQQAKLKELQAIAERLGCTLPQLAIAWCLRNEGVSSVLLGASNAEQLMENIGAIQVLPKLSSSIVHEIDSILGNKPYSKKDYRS
For assay [5] the target is unchanged. In words: KvBeta positive modulators, primary screen, biochemical, NADPH fluorescence (AID 623;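 active means NADPH fluorescence slope more negative than the mean of all samples by about 3 SD, 99.7% confidence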;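 further: fluorescence intensity change per second fitted from 20 to 320 s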). To be noted: Recombinant KvBeta, NADPH fluorescence decrease slope, 10 min; at 10 µM; stronger effect = lower value.
Assay [6] has as its target Alpha-2C adrenergic receptor (Homo sapiens) (UniProt P18825). In words: modulators of alpha2C/GIRK thallium flux, primary screen, cell-based, HEK293 alpha2C/GIRK1/2 (AID 624).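 Further: slope of fluorescence ratio to pre-addition baseline per second over 15 to 24 s.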 To be noted: thallium flux BTC fluorescence, at 10 µM, actives lie on both sides.
A short description of assay [7]: inhibitors of Sendai virus-induced IRF3 signaling, primary screen, TLR/RLR signaling modifier project, cell-based, Sendai virus stimulus, luciferase, 10K MLSCN set (AID 602276;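 active means inhibition at or above 50% at 10 µM; inactive means inhibition below 50%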;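 further: firefly luciferase from ISG56 promoter only with Renilla not read in this screen; 0% = Sendai virus plus DMSO and 100% = medium plus DMSO without virus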). To be noted: HEK293 RL24 IRF3 luciferase reporter, at 10 µM, stronger effect = higher value.
A short description of assay [8]: inhibitors of poly I:C-induced TLR3 signaling, primary screen, cell-based, poly I:C stimulus, luciferase, 10K MLSCN set (AID 602277;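 active means inhibition of the reporter signal at or above 50%; inactive means inhibition below 50%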). To be noted: HEK293-TLR3 RL24 IRF3 luciferase reporter, at 10 µM, stronger effect = higher value. For orientation: A reporter such as luciferase makes a cellular process visible.

Sequence of Alpha-2C adrenergic receptor (Homo sapiens) (P18825 whole entry, looked up): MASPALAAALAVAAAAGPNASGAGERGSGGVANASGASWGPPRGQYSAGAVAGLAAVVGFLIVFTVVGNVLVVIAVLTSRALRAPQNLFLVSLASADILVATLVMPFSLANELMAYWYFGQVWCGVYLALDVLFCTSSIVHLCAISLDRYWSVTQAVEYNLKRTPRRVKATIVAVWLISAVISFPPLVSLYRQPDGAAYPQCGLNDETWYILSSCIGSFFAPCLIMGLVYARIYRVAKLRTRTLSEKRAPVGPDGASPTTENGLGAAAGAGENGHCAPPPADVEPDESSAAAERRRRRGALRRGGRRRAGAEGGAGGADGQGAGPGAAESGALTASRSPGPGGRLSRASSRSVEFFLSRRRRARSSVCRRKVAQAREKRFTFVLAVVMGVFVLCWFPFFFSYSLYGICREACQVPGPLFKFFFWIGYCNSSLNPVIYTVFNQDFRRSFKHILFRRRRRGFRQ

Broadly, the inhibition is the relative decrease from the control value, in per cent. Turning to `CCOCCCNC(=O)C1CCN(S(=O)(=O)N(CC(C)C)CC(C)C)CC1`, in assay [1], the cell count came to 689. Also, the inhibition is -5.1% (inactive) in assay [1], -91.6% (inactive) in assay [3], 16.6% (inactive) in assay [7] and 19.9% (inactive) in assay [8]. Besides, the inhibition of aggregation in assay [2] was 17.3% (inactive). In addition, the results for the nuclei count in assay [2] and in assay [3] were 79.1% and 100%, respectively. Also, the fluorescence slope in assay [4] was -0.503 (inactive). Moreover, the NADPH fluorescence slope in assay [5] was -5.5e-05 (inactive). For the same molecule, the slope in assay [6] is 0.00467 (inactive).

For the molecule `Cc1cccc(N2C(=O)CC(N(C(=O)c3ccco3)c3cccc(C)c3)C2=O)c1` (centres undefined), the cell count in assay [1] was 641. The inhibition in assay [1] is -9.3% (inactive); in assay [3] it was -156% (inactive); in assay [7], 13.6% (inactive); in assay [8] it was 19% (inactive). Also, the inhibition of aggregation in assay [2] was -5.2% (inactive). For the same molecule, the results for the nuclei count in assay [2] and in assay [3] were 99% and 102%, respectively. For the same molecule, in assay [4], the fluorescence slope is -0.504 (inactive). Also, the NADPH fluorescence slope in assay [5] was -5.1e-05 (inactive). Moreover, the slope in assay [6] is 0.00488 (inactive).

For the molecule `CCOc1ccc(N(CC)C(=O)COc2cc(=O)n(C)c3ccccc23)cc1`, in assay [1], the cell count amounted to 622. In addition, the inhibition in assay [1] was 16.5% (inactive); in assay [3], -47.3% (inactive); in assay [7], 12.4% (inactive); in assay [8], 29.8% (inactive). Also, the inhibition of aggregation in assay [2] is -19.7% (inactive). Besides, the figures for the nuclei count in assay [2] and in assay [3] were 101% and 118%, respectively. Further, the fluorescence slope in assay [4] is -0.516 (inactive). For the same molecule, in assay [5], the NADPH fluorescence slope is 7.5e-06 (inactive). In addition, the slope in assay [6] is 0.0065 (inactive).

As to `Cc1ccc(CN2C(=O)CCC2C(=O)NCCCN2CCC(C)CC2)cc1` (centres undefined), the cell count in assay [1] was 379. Besides, the inhibition in assay [1] was -7.4% (inactive); in assay [3], 6.2% (inactive); in assay [7], 14.7% (inactive); in assay [8] it was 9.9% (inactive). Moreover, in assay [2], the inhibition of aggregation was 19.6% (inactive). Also, the nuclei count in assay [2] was determined as 85.5%; in assay [3] it was 77.7%. Also, in assay [4], the fluorescence slope was -0.584 (inactive). In addition, in assay [5], the NADPH fluorescence slope is -3.4e-05 (inactive). Also, in assay [6], the slope is 0.00384 (inactive).

Take `CC(C)c1ccc(NC(=O)CCNS(=O)(=O)c2cccc3nonc23)cc1`: the cell count in assay [1] turned out to be 669. The inhibition was -6.5% (inactive) in assay [1], -55.8% (inactive) in assay [3], 16.4% (inactive) in assay [7] and 24.2% (inactive) in assay [8]. Further, the inhibition of aggregation in assay [2] is 24.6% (inactive). In addition, the values for the nuclei count in assay [2] and in assay [3] were 98% and 106%, respectively. For the same molecule, in assay [4], the fluorescence slope was -0.544 (inactive). Moreover, the NADPH fluorescence slope in assay [5] is 2.2e-05 (inactive). Further, in assay [6], the slope was 0.00564 (inactive).

On to `CCC(C)(C(=O)NC1CCCC1)N(Cc1cccs1)C(C)=O` (centres undefined), for which the cell count in assay [1] worked out at 472. Moreover, the inhibition in assay [1] was 6.2% (inactive); in assay [3], -15% (inactive); in assay [7], 14.8% (inactive); in assay [8] it was 24.4% (inactive). Further, the inhibition of aggregation in assay [2] was -9.4% (inactive). For the same molecule, the nuclei count in assay [2] was determined as 115%; in assay [3] it was 93.8%. Moreover, the fluorescence slope in assay [4] was -0.491 (inactive). The NADPH fluorescence slope in assay [5] was -1.6e-05 (inactive). Besides, the slope in assay [6] is 0.00646 (inactive).

On to `CSCSC1=C(C#N)C(c2ccc(Cl)cc2)C(C(C)=O)=C(C)N1` (centres undefined), for which the cell count in assay [1] is 324. For the same molecule, the inhibition in assay [1] was -1% (inactive); in assay [3], -47.6% (inactive); in assay [7], 10.5% (inactive); in assay [8] it was 23.2% (inactive). For the same molecule, the inhibition of aggregation in assay [2] was -2.2% (inactive). The nuclei count turned out to be 112% in assay [2] and 102% in assay [3]. Moreover, the fluorescence slope in assay [4] is -0.451 (inactive). Moreover, the NADPH fluorescence slope in assay [5] was -0.00017 (inactive). The slope in assay [6] was 0.00657 (inactive).

As for `COC(=O)c1ccc(C)c(NS(=O)(=O)c2ccc3c(c2)OCCO3)c1`, in assay [1], the cell count turned out to be 263. Further, the inhibition in assay [1] was 12.5% (inactive); in assay [3] it was -60.4% (inactive); in assay [7], 43.8% (inactive); in assay [8], 58.5% (active). Further, the inhibition of aggregation in assay [2] was 22.6% (inactive). Further, the nuclei count was 56.8% in assay [2] and 94% in assay [3]. Moreover, the fluorescence slope in assay [4] was -0.393 (inactive). Besides, in assay [5], the NADPH fluorescence slope is -5.8e-05 (inactive). The slope in assay [6] was 0.00526 (inactive).

For the molecule `COc1ccc(OC)c(S(=O)(=O)N2c3ccccc3CC2C)c1` (centres undefined), the cell count in assay [1] came to 609. The inhibition in assay [1] was -6.3% (inactive); in assay [3], -32% (inactive); in assay [7], 5.85% (inactive); in assay [8], 21.2% (inactive). Also, in assay [2], the inhibition of aggregation is 4.4% (inactive). The nuclei count in assay [2] was 84.6%; in assay [3] it was 123%. For the same molecule, the fluorescence slope in assay [4] is -0.566 (inactive). The NADPH fluorescence slope in assay [5] was 2.6e-06 (inactive). The slope in assay [6] is 0.00606 (inactive).

Take `Cc1c(N(C)C)nc2ccccc2c1N`: the cell count in assay [1] came out at 575. For the same molecule, the inhibition in assay [1] is -3.8% (inactive); in assay [3], 42.5% (inactive); in assay [7] it was 13.7% (inactive); in assay [8], 20.7% (inactive). The inhibition of aggregation in assay [2] is -19.4% (inactive). In addition, the values for the nuclei count in assay [2] and in assay [3] were 99.7% and 81.2%, respectively. For the same molecule, the fluorescence slope in assay [4] is -0.361 (inactive). In assay [5], the NADPH fluorescence slope was -1.5e-05 (inactive). The slope in assay [6] was 0.00599 (inactive).

Take `CCOC(=O)c1ccc(NC(=O)c2ccc(NS(C)(=O)=O)cc2)cc1`: in assay [1], the cell count came out at 473. In addition, the inhibition in assay [1] is -4.3% (inactive); in assay [3], 32.9% (inactive); in assay [7], 6.57% (inactive); in assay [8], 11.9% (inactive). In assay [2], the inhibition of aggregation was 8.8% (inactive). Further, the nuclei count in assay [2] was determined as 95.3%; in assay [3] it was 95.1%. Further, the fluorescence slope in assay [4] is -0.401 (inactive). For the same molecule, the NADPH fluorescence slope in assay [5] is 4e-05 (inactive). For the same molecule, in assay [6], the slope is 0.00834 (inactive).

For the molecule `N/C(=N/O)c1nc(N2CCCCC2)nc(N2CCCCC2)n1`, the cell count in assay [1] was found to be 640. Also, the inhibition in assay [1] is -16.2% (inactive); in assay [3], -50.5% (inactive); in assay [7] it was 8.03% (inactive); in assay [8], 24.6% (inactive). Also, the inhibition of aggregation in assay [2] is -135% (inactive). For the same molecule, the nuclei count was 53.7% in assay [2] and 81.9% in assay [3]. Besides, the fluorescence slope in assay [4] is -0.498 (inactive). For the same molecule, the NADPH fluorescence slope in assay [5] is 8.9e-06 (inactive). Besides, in assay [6], the slope was 0.00632 (inactive).

For `O=C1CN(Cc2ccccc2)C(=NCc2ccco2)S1`, the cell count in assay [1] was found to be 446. Moreover, the inhibition was 3.4% (inactive) in assay [1], 13.6% (inactive) in assay [3], 8.96% (inactive) in assay [7] and 30.9% (inactive) in assay [8]. Moreover, the inhibition of aggregation in assay [2] was -5.3% (inactive). In addition, the nuclei count is 99.8% in assay [2] and 97.4% in assay [3]. The fluorescence slope in assay [4] is -0.451 (inactive). Also, the NADPH fluorescence slope in assay [5] is -2.2e-05 (inactive). Besides, in assay [6], the slope was 0.00487 (inactive).

On to `Cc1ccccc1OCCn1c(=O)oc2ccccc21`, for which the cell count in assay [1] is 316. Besides, the inhibition in assay [1] was -4.7% (inactive); in assay [3], -43.9% (inactive); in assay [7], 5.52% (inactive); in assay [8] it was -6.56% (inactive). Further, in assay [2], the inhibition of aggregation was -1.9% (inactive). Moreover, the nuclei count worked out at 144% in assay [2] and 128% in assay [3]. Further, the fluorescence slope in assay [4] is -0.353 (inactive). Moreover, the NADPH fluorescence slope in assay [5] is -8e-06 (inactive). Also, in assay [6], the slope was 0.00518 (inactive).

The record behind these values is PubChem BioAssay.
